Screening results: PubChem, National Center for Advancing Translational Sciences (NCATS)
Shown are actives, neighbours in structure and some others; about 5% of the full set was active somewhere.
VACV mCherry inh: inhibitors of vaccinia virus infection (mCherry reporter signal) | 0.63% of 310,000 active | Potency, µM (doses to about 36.5 µM), inactives show at the highest dose activity change, negative = inhibition, most hits filed as inhibitors | Vaccinia virus mCherry reporter infection, fluorescence | AID 720579; calls by dose curve; tested in A549 cells; also: potency is read from the fitted curve at half-maximal effect; nearly all actives have a fitted effect of over 35% in size
Tb PYK inh: T. brucei pyruvate kinase inhibition; TbPYK enzyme, Kinase-Glo Plus ATP luminescence, 45 min; Potency, µM (doses to about 76.8 µM), for inactives: at the highest dose activity, negative = inhibition, usual class: inhibitors; 0.12% of 410,000 active; AID 624173; also: potency is read from the fitted curve at half-maximal effect; nearly all actives have a fitted effect of over 50% in size
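Luminescent Kinase-Glo Plus end-point after 45 min room-temperature reaction of T. brucei pyruvate kinase started with 130 uM ADP (final). Buffer TEA 50 mM pH 7.2 with KCl, MgCl2, BSA, Tween-20; titration-based qHTS with fitted concentration-effect curves.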
HCMV antiviral: human cytomegalovirus inhibition; 4.5% of 410,000 active; HFF cells, HCMV-luciferase reporter, 72 h; active compounds read low; activity change, negative = inhibition, % at 57.5 µM; in the data active = activity change below about -60%; inconclusive = no clear call, values can overlap the other calls; inactive = above about -39%
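Steps: HFFs plated, 16 h 37C; compounds added; HCMV-luciferase added to MOI 1 PFU/cell; 72 h 37C; OneGlo reagent, 5 min room temperature; luminescence read, normalized to controls.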
LmPK inhibitor: inhibitors of Leishmania mexicana pyruvate kinase. Potency, µM (top dose mostly 57.5 µM), without a hit: at the top dose activity change, negative = inhibition, hits mostly inhibitors. 0.37% of 290,000 active. purified LmPK, Kinase-Glo ATP luminescence, 1 h; also: potency is read from the fitted curve at half-maximal effect
Target sequence (Q27686 whole entry, looked up): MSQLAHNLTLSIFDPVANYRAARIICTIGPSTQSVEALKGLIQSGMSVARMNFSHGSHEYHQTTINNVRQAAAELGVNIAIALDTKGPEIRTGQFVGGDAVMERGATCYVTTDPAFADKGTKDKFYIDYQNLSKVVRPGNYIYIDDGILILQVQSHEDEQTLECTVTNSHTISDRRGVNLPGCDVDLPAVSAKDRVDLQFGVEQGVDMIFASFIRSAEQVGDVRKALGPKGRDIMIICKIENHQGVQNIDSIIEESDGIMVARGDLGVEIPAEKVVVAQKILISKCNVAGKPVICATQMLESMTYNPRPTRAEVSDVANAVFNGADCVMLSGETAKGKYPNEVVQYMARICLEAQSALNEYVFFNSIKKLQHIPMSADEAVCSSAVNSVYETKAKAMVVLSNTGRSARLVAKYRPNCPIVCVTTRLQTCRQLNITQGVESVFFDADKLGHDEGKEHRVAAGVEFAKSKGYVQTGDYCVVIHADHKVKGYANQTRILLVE
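ATP generated from ADP (0.1 mM) and PEP (0.5 mM) by 0.1 nM LmPK over 1 h at room temperature (pH 7.2 imidazole buffer) was detected by coupled luciferase luminescence. Values were normalized to uninhibited and no-enzyme wells.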
Vaccinia Venus: inhibitors of vaccinia virus (Venus reporter); AID 720580; Vaccinia virus Venus reporter expression, fluorescence; Potency, µM (titrated, usually from 36.5 µM), inactives show at the highest dose activity change, negative = inhibition, most hits filed as inhibitors; 0.46% of 330,000 active; calls by dose curve; tested in A549 cells; also: potency is read from the fitted curve at half-maximal effect; nearly all actives have a fitted effect of over 30% in size
* marks the source's active call; other numbers are inactive results; ! = a repeat was not active; [ ] = dose if it differs, or a comment. Unless noted, calls follow the shape of the dose curve; as a rule, active = well fitted curve in the direction sought with a large enough effect; inconclusive = small, poorly fitted or top-dose-only effect, or another doubt; inactive = no such curve, though single readings can be large; an effect the other way counts as inactive or inconclusive. % is scaled to controls: 0 for no effect and ±100 for the full control effect.

Screening Oc1c(N=NC(=S)Nc2ccccc2F)c2ccccc2n1Cc1ccccc1 returned Tb PYK inh -22%, HCMV antiviral -20 and LmPK inhibitor 9%.
`c1ccc(Cn2c(-c3ccccc3)c[n+]3c2SCCC3)cc1` gave VACV mCherry inh -12%, Tb PYK inh 7%, HCMV antiviral inconclusive, LmPK inhibitor -4% and Vaccinia Venus -16%.
`c1ccc2[nH]c3cc4ncnc4cc3nc2c1` gave VACV mCherry inh inconclusive, Tb PYK inh -2%, HCMV antiviral -87*, LmPK inhibitor -3% and Vaccinia Venus inconclusive.
For CC(C)N(c1ccccc1)c1ccc(NC(=O)CCl)cc1 the results were Tb PYK inh -2%, HCMV antiviral -61* and LmPK inhibitor -1%.
O=C(O)CCCCCN1C(=O)/C(=C/c2ccncc2)SC1=S was read as VACV mCherry inh -2%, Tb PYK inh -6%, HCMV antiviral -77*, LmPK inhibitor -3% and Vaccinia Venus -19%.
Screening CCc1cccc(NC(=O)C2CCN(S(=O)(=O)c3ccc4c(c3)CC(C)N4C(C)=O)CC2)c1 (stereo unspecified) returned VACV mCherry inh -24%, Tb PYK inh -2%, HCMV antiviral -85*, LmPK inhibitor -4% and Vaccinia Venus inconclusive.
For COc1cccc(-c2ccc(NC(=O)C3CCCN(Cc4cnn(C(C)C)c4)C3)cc2)c1 (stereo unspecified) the results were VACV mCherry inh -7%, Tb PYK inh 3%, HCMV antiviral -108*, LmPK inhibitor -3% and Vaccinia Venus inconclusive.
`CCn1c(C)c(C)c2cc(C(=O)NCCCN3CCCCC3C)ccc21` (stereo unspecified) gave VACV mCherry inh -21%, Tb PYK inh 9%, HCMV antiviral active!, LmPK inhibitor 4% and Vaccinia Venus -17%.
COCCC(=O)N1CCc2ccc(NC(=O)c3ccc(C(F)(F)F)cc3)cc2C1 was read as Tb PYK inh 2%, HCMV antiviral -65* and LmPK inhibitor -5%.
`CCOc1ccc(N/C(SCc2cccc([N+](=O)[O-])c2)=C(/C#N)C(N)=O)cc1` gave VACV mCherry inh -20%, Tb PYK inh 4%, HCMV antiviral inconclusive, LmPK inhibitor -4% and Vaccinia Venus -12%.
Screening COC(=O)C1(C(=O)OC)C/C=C\CN(S(=O)(=O)c2ccccc2[N+](=O)[O-])CC1 returned VACV mCherry inh 27%, Tb PYK inh 3%, HCMV antiviral 28 and Vaccinia Venus 11%.
For COCCn1c(SCC(=O)Nc2ccc(OC)c(S(N)(=O)=O)c2)nc2ccccc21 the results were VACV mCherry inh -13%[7.34 µM], Tb PYK inh 3%, HCMV antiviral 0, LmPK inhibitor 6% and Vaccinia Venus -5%[7.34 µM].
`COc1ccc(-n2ncc(C(=O)NCCc3ccsc3)c2C2CCN(C(=O)OC(C)(C)C)CC2)cc1` gave VACV mCherry inh -12%, Tb PYK inh -2%[15.4 µM], HCMV antiviral active and Vaccinia Venus -1%.
Screening O=C(COC(=O)c1ccc(Cl)nc1)Nc1c(Cl)cccc1C(F)(F)F returned VACV mCherry inh -1%, Tb PYK inh -7%, HCMV antiviral -6 and Vaccinia Venus -13%.
CCCCN(C(=O)/C=C/c1ccc(OCC(C)C)c(OCC)c1)c1c(N)n(CCC)c(=O)[nH]c1=O was read as VACV mCherry inh inactive, Tb PYK inh 1%, HCMV antiviral -15, LmPK inhibitor 2% and Vaccinia Venus -13%.
For CN(C)CCOC(=O)c1ccc2c(c1)S(=O)(=O)c1ccccc1C2=O the results were VACV mCherry inh inactive, Tb PYK inh -2%, HCMV antiviral -11, LmPK inhibitor 6% and Vaccinia Venus 9%.
`Cc1ccccc1N(Cc1cc(=O)[nH]c2ccccc12)C(=O)C(C)C` gave VACV mCherry inh -14%, Tb PYK inh 5%, HCMV antiviral 29, LmPK inhibitor -4% and Vaccinia Venus -10%.
`Cc1cccc(OCc2n[nH]c(=S)n2C2CCCCC2)c1` gave VACV mCherry inh inconclusive, Tb PYK inh 13µM*, HCMV antiviral 28, LmPK inhibitor 18µM* and Vaccinia Venus -22%.
O=C(Oc1c(-c2ccccc2)oc2ccccc2c1=O)c1ccccc1 was read as VACV mCherry inh inconclusive, Tb PYK inh 2%, HCMV antiviral -82*, LmPK inhibitor 3% and Vaccinia Venus inconclusive.
Screening CC(C)c1ccc(N2C(=O)CC(Sc3ncn[nH]3)C2=O)cc1 (stereo unspecified) returned VACV mCherry inh -7%, Tb PYK inh -18%, HCMV antiviral 6, LmPK inhibitor 2% and Vaccinia Venus -1%.
Screening Cc1cc(NC(=O)CC(C)C)c(=O)n(Cc2cccc(F)c2)c1 returned Tb PYK inh -2%, HCMV antiviral 0 and LmPK inhibitor 5%.
For Cc1nnc(SCC(=O)Nc2nc(-c3ccc(F)cc3)cs2)[nH]c1=O the results were VACV mCherry inh 13µM*, Tb PYK inh -4%, HCMV antiviral -14, LmPK inhibitor 0% and Vaccinia Venus inconclusive.
For COc1ccc(/C=C/C(=O)NCCc2ccc(OC)c(OC)c2)cc1 the results were VACV mCherry inh -27%, Tb PYK inh -2%, HCMV antiviral -16, LmPK inhibitor 0% and Vaccinia Venus -12%.
`CCCCCOc1ccc(NC(=O)Cn2c(-c3cncs3)nc3ccccc32)cc1` gave VACV mCherry inh -30%, Tb PYK inh -6%, HCMV antiviral -64* and Vaccinia Venus inconclusive.
For COc1cc(C(=O)ON=C2C=C(C)C(=O)C(C)=C2)cc(OC)c1OC the results were VACV mCherry inh -6%, Tb PYK inh -5%, HCMV antiviral -62*, LmPK inhibitor 1% and Vaccinia Venus 18%.
For COc1ccc([N+](=O)[O-])cc1NCC(=O)Nc1cc(S(=O)(=O)N2CCCCC2)ccc1C the results were Tb PYK inh 1% and HCMV antiviral -99*.
Cc1ccc2occ(CC(=O)N(Cc3ccc(N(C)C)cc3)C3CCS(=O)(=O)C3)c2c1 (stereo unspecified) was read as VACV mCherry inh -6%, Tb PYK inh 6%, HCMV antiviral 21 and Vaccinia Venus -4%.
`Cc1cc(C)c(S(=O)(=O)Nc2cccc(-c3cn4ccccc4n3)c2)c(C)c1` gave VACV mCherry inh -18%, Tb PYK inh 2%, HCMV antiviral -87* and Vaccinia Venus 0%.
CCCOc1ccc(Cc2c(Cl)nc(SC)nc2N(C)C)cc1 was read as VACV mCherry inh -13%, Tb PYK inh -8%, HCMV antiviral -67*, LmPK inhibitor 1% and Vaccinia Venus -11%.
Screening CCN(CC)c1ccc(NC(=O)CSc2nnc3nc(C)cc(C)n23)cc1 returned VACV mCherry inh -20%, Tb PYK inh -24%, HCMV antiviral -107*, LmPK inhibitor 0% and Vaccinia Venus -24%.
Screening Cc1ccc(NC(=O)CN2C(=O)c3ccccc3Sc3ccc(C(=O)N4CCOCC4)cc32)c(Cl)c1 returned VACV mCherry inh -6%, Tb PYK inh 2%, HCMV antiviral -10 and Vaccinia Venus -15%.
